According to ChEMBL document CHEMBL4513141, “CO-ADD screening of NIH (USA) - Clinical Collection” (2021):
Entries with a potency or affinity are not part of this list.

Experiments:
Klebsiella pneumoniae = conditions: Concentration 20 uM; ASSAY_TEST Inhibition of Bacterial Growth; detection method Absorption (OD600); MEDIA CAMHB; plate type 384well; NBS; CORNING #3640; time 18 hr
Candida albicans = conditions: 20 µM
Cryptococcus neoformans = conditions: Concentration 20 uM; ASSAY_TEST Inhibition of Fungal Growth; detection method Resazurin; Absorption (OD600-OD570); plate type 384well; NBS; CORNING #3640

Compound	Inhibition (Klebsiella pneumoniae) [%]	Inhibition (Candida albicans) [%]	Inhibition (Cryptococcus neoformans) [%]
Cn1c(=O)c2nc[nH]c2n(C)c1=O.O [THEOPHYLLINE]	1.07	3.65	7.56
COc1cc(CNC(=O)CCCC/C=C\C(C)C)ccc1O [ZUCAPSAICIN]	12.92	4.72	-5.9
CN(C)CCC=C1c2ccccc2CCc2ccccc21.Cl [AMITRIPTYLINE HYDROCHLORIDE]	11.13	3.15	-4.46
CN1[C@@H](CC(=O)c2ccccc2)CCC[C@H]1C[C@H](O)c1ccccc1.Cl [LOBELINE HYDROCHLORIDE]	19.91	2.98	-5.47
O=C(O)CCCc1ccc(N(CCCl)CCCl)cc1 [CHLORAMBUCIL]	9.18	2.65	0.85
CNC1=Nc2ccc(Cl)cc2C(c2ccccc2)=[N+]([O-])C1 [CHLORDIAZEPOXIDE]	19.46	2.53	-9.21
Cl.O.Oc1ccc2c3c1O[C@H]1c4[nH]c5ccccc5c4C[C@@]4(O)C(C2)N(CC2CC2)CC[C@]314	-0.12	6.31	-5.72
COC(=O)C[C@](O)(CCCC(C)(C)O)C(=O)O[C@@H]1C(OC)=C[C@]23CCCN2CCc2cc4c(cc2[C@H]13)OCO4 [OMACETAXINE MEPESUCCINATE]	9.21	3.16	1.94
CC(C)NCC(O)COc1cccc2[nH]ccc12 (stereo not given) [PINDOLOL]	17.1	3.5	-9.82
C[C@]12CC[C@H]3[C@@H](CCC4=CC(=O)CC[C@@H]43)[C@@H]1CC[C@@H]2O [NANDROLONE]	5.92	7.15	-1.13
